aSyn UTR act: Activators via SNCA 5'UTR binding, MLPCN; activity score, % (tested at 7.5 µM), hits read low; AID 1814, 2009; 300,000 tested, 7.1% active; alpha-synuclein 5'UTR reporter, activators screen; in the data active = activity score below about -60%
Starred values were filed as active, the others as inactive. A selection follows.

SMILES	aSyn UTR act
Nn1c(SCc2ccc(F)cc2)nnc1-c1ccccn1	-68*
CC1(C)Cc2nc3sc(C(=O)NCCCO)c(N)c3cc2CO1	-69*
O=C(N/N=C/c1ccc([N+](=O)[O-])cc1)c1cccs1	-118*
CCCCCCCCCCOC(=O)Cn1c(COc2ccccc2OC)[n+](C)c2ccccc21	81
CCOc1ccc(C(=O)Nc2nc(C)c(C(=O)OC)s2)cc1	-97*
C/C(=C\C(=O)c1ccc(C)o1)Nc1ccc2c(c1)OCO2	-170*
C[C@H]1C=CC(=O)O[C@H]1c1ccccc1	-142*
O=C(O)CC1=C(Nc2ccccc2)C(=O)N(c2ccccc2)C1c1ccc(F)cc1 (stereo not given)	-83*
CCc1nc(N)nc(N)c1-c1ccc(Cl)cc1	85
O=C(CSc1ccc2ccccc2c1Br)Nc1cccc(S(=O)(=O)NC2=NCCCCC2)c1	64
COc1ccc(/C=N/Nc2nc(N)cc(Cl)n2)cc1OC	-75*
O=C(N/N=C/c1ccc(OCc2ccccc2)cc1)c1ccncc1	-164*
O=C(c1cc([N+](=O)[O-])ccc1N1CCOCC1)N1CCN(c2ccccc2)CC1	91
CN(CC(=O)Nc1ccc2c(c1)OCO2)S(=O)(=O)c1cccs1	-76*
COc1ccc(-c2csc(NC(=O)c3ccccc3F)c2C(=O)O)cc1	-89*
CC(C)(C)c1nnc(N/N=C/c2cc(Br)ccc2O)n(N)c1=O	116
CCOC(=O)c1cnn(-c2ncnc3c2oc2ccccc23)c1N	-98*
Nc1ccc2nc(SCC(=O)c3ccccc3)sc2c1	-75*
CCCCCN1C(=O)/C(=C/c2c(N3CCc4ccccc4C3)nc3ccccn3c2=O)SC1=S	-94*
CCc1nnc(NC(=O)CSc2nc3c(cc2C#N)CCCC3)s1	-91*
CC(=O)N(C(C)=O)c1ncc2c([nH]c3ccccc32)c1C#N	65
Cc1ccc(NC(=O)C(C)OC(=O)c2n[nH]c3ccccc23)cc1 (stereo not given)	-71*
c1cncc(-c2nc(-c3ccc4c(c3)OCCO4)cs2)c1	-94*
COc1ccc(OS(=O)(=O)Cc2ccccc2)cc1	-103*
Cc1cnc(NC(=O)c2cc3c(s2)CCCC3)s1	65
SMILES	aSyn UTR act
C=C(C)c1sc(-c2ccc(Cl)cc2)nc1C	-223*
Cc1cc(NCCN2CCOCC2)c2ccc3ccccc3c2n1	-132*
CCOc1ccc2nc(NC(=O)Nc3ccccc3)sc2c1	-131*
CCOC(=O)c1ccc(NC(=O)c2ccccc2[N+](=O)[O-])cc1	-76*
Clc1ccccc1OCc1nnc(-c2ccccc2Br)o1	-173*
c1ccc2sc(NCC3CCCO3)nc2c1 (stereo not given)	-151*
Cc1cccc(-c2cnn(-c3cccc([N+](=O)[O-])c3)c2N)c1	-75*
COc1cc(O)oc1C=Nc1ccc(C(F)(F)F)cc1	-89*
O=C(Nc1ccc(N2CCOCC2)cc1)c1cnsn1	106
O=C(/C=C/Nc1ccc([N+](=O)[O-])cc1Br)c1cccc2ccccc12	-163*
CC(=O)Nc1ccc(NC(=O)C(C)OC(=O)/C(C#N)=C/c2ccc(N(C)C)cc2)cc1 (stereo not given)	-85*
Oc1c(C=Nc2ccc(Cl)cn2)sc2ccccc12	-180*
CCOC(=O)NC1(Nc2ccc(C)cc2)Oc2ccccc2O1	-100*
CCC(=O)Nc1ccc(NC(=O)c2cc3ccccc3o2)c(OC)c1	-134*
CCSc1nc(-c2ccccc2)nc(C(Cl)Cl)n1	123
Cc1ccc(SC[C@H](CC(C)C)N2CCN(C)CCC2=O)cc1	-135*
Cc1ccc(C)c(/C=N/Nc2ccccn2)c1	-139*
O=C(CSc1nnc(-c2ccc(O)cc2)o1)Nc1ccc2c(c1)OCCO2	-83*
CN(C)/C=C1\C(=O)N(c2ccc(Cl)c(Cl)c2)CS1(=O)=O	-81*
Cc1cc(OCc2ccc(C(=O)n3cccn3)o2)ccc1Cl	-62*
O=C(c1ccc([N+](=O)[O-])o1)N1CCN(c2nc3ccc(F)cc3s2)CC1	-108*
Fc1ccccc1NC(=S)NCCc1ccccc1	-118*
O=C(O)c1ccc(/C=N/Nc2ccc(C(F)(F)F)cn2)cc1	-172*
CCCCN(CC)S(=O)(=O)c1ccc(C(=O)Nc2nnc(-c3ccccc3Cl)o2)cc1	76
Nc1cc(-c2ccc(Br)cc2)[nH]n1	-90*
SMILES	aSyn UTR act
CCOC(=O)C1(CCOc2ccccc2)CCN(Cc2ccc(O)c(Cl)c2)CC1	108
O=C(Nc1ccccc1)c1ccc(NC(=O)C2CC2)cc1	-105*
Cc1cccc(-n2ncc3c(N4CCCc5ccccc54)ncnc32)c1	-123*
CCOc1ccc(-c2cc(C(=O)OC)[nH]n2)cc1	-103*
O=[N+]([O-])c1ccccc1N/N=C/c1c[nH]c2ccccc12	-105*
COc1ccc(C(=S)NC2CCCCC2)cc1	-80*
CCOC(=O)c1[nH]c(C)c(C(=O)N2CCc3ccccc32)c1C	90
c1csc(-c2cn3ccc4ccccc4c3n2)c1	-209*
CC(C)(C)c1cc(C(=O)NCCN2CCCC2)cc(C(C)(C)C)c1	-82*
COc1ccccc1/C=C/C(=O)c1ccc(NC(C)=O)cc1	-205*
Cc1csc(NC(=O)CSc2ncc(-c3ccccc3)[nH]2)n1	-97*
C=CCn1c(SCC(=O)Nc2ccc(-c3nc4ccc(C)cc4s3)cc2)nnc1-c1ccncc1	-99*
O=C(O)C(=O)/C(=C\c1cccc(Cl)c1)c1ccc2ccccc2n1	-80*
O=c1[nH]c(SCc2ccc(Cl)cc2)nc2[nH]ncc12	-70*
O=C(Cc1ccc([N+](=O)[O-])cc1)N/N=C/c1ccc([N+](=O)[O-])o1	89
O=C(O)c1ccc2noc(-c3ccccc3)c2c1	-119*
C/C(=C\C(=S)Nc1ccccc1)Nc1ccc2ccccc2c1	-94*
CC(C)c1nnc(NC(=O)COc2ccccc2[N+](=O)[O-])s1	-154*
COc1ccc(NC(=O)Nc2ccc(Br)cn2)cc1	-146*
COc1cccc(-n2cc3c(=O)n(C)c(=O)n(C)c3c2)c1	-86*
O=C(/C=C/c1ccc(Cl)cc1)NCCc1ccccc1	-67*
CC(/C=N/Nc1nc2ccccc2[nH]1)=C\c1ccccc1	-70*
Cc1csc2ncc(C(=O)Nc3ccccc3F)c(=O)n12	-205*
O=C(COc1ccc2cc(Br)ccc2c1)N1CCCC1	-62*
C#CC[N+](C)(C)CCCCCCCCCCCC	77
SMILES	aSyn UTR act
O=C(Nc1ccccc1Cl)c1ccc2nccnc2c1	-96*
Cc1ccccc1-n1c(C)cc(/C=N/Nc2ccc([N+](=O)[O-])cn2)c1C	-76*
Fc1ccc(-c2nc3c(Cl)cc(C(F)(F)F)cn3c2Cl)cc1	-111*
Cc1ccc(-c2nc3ccccc3s2)cc1S(=O)(=O)N1CCCC1	-63*
CCOc1ccc(C(=O)Nc2ccc3c(c2)OCCO3)cc1OC	-144*
Cc1ccc(COC(=O)c2cc([N+](=O)[O-])ccc2N2CCOCC2)cc1	68
CC1CCCCN1C(=O)c1cc(-c2ccc3c(c2)OCO3)on1 (stereo not given)	-87*
CNc1ncc(C(=O)c2ccc(Br)cc2)s1	-108*
Cc1cc(C(=O)Nc2sc3c(c2C#N)CCCCC3)cs1	-94*
CN(C)CCN(C(=O)c1ccc2ccccc2c1)c1nc2cc3c(cc2s1)OCCO3	-74*
CCN1CCN(C(CNC(=O)c2ccc3c(c2)OCO3)c2cccnc2)CC1 (stereo not given)	-69*
